Compound activity as filed in PubChem BioAssay.
RORgamma inh: inhibitors of mouse ROR gamma transcriptional activity; P51450; Drosophila S2 Gal4-RORgamma UAS-luciferase reporter, 20 h; Potency, µM (highest dose often 53.6 µM), for inactives: at the highest dose activity change, negative = inhibition, actives largely listed as inhibitors; 310,000 tested, 5.4% active; note: potency is the fitted concentration of half-maximal effect; nearly all actives have a fitted effect of over 60% in size
Target sequence (P51450 whole entry, looked up, the tested form may be a part): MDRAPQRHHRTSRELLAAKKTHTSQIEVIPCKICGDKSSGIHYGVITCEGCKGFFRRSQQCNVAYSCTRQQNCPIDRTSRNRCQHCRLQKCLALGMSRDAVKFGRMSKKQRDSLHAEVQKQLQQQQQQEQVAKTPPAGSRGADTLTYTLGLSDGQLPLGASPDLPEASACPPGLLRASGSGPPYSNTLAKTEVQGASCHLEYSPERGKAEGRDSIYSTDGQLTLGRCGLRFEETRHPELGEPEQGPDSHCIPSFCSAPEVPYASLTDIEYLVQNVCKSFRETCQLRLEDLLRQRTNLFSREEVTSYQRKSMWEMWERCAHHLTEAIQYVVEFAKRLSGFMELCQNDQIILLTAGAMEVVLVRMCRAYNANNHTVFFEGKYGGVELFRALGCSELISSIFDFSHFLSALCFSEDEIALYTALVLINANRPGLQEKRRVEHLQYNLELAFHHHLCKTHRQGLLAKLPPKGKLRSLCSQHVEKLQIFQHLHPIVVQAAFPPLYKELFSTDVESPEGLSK
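Drosophila S2 cells stably expressing Gal4-DBD/mouse RORγ fusion under metallothionein promoter plus UAS-luciferase; compound 1 h, then 700 uM CuSO4 induction for 20 h at ambient temperature; inhibition read as reduced luminescence.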
IL1B secr inh: inflammasome signaling inhibition, IL-1 beta readout | THP-1 LPS/ATP IL-1B secretion, AlphaLISA, 16 h; stronger effect = lower value | activity change, % at 57.5 µM | 360,000 tested, 4.7% active; in the data active = activity change below about -50%; inconclusive = mostly about -30% to -49%
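Secreted IL-1B measured by AlphaLISA bead assay after 16 h compound exposure of THP-1 cells; compounds (final up to 57.5 uM) added 1 h before LPS (250 ng/mL) and ATP (1.25 mM) stimulation; lower signal means less secretion.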
TDP1 cell noCPT: qHTS for Inhibitors of human tyrosyl-DNA phosphodiesterase 1 (TDP1): qHTS in cells in absence of CPT; 420,000 tested, 15% active; DT40 Tdp1-/- hTDP1 cells, no CPT, ATP luminescence, 48 h; Potency, µM (doses to about 46.2 µM), for inactives: at the top dose activity change, negative = growth inhibition, most hits filed as inhibitors; note: potency is the fitted concentration of half-maximal effect; nearly all actives have a fitted effect of over 55% in size
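Seeded 400 DT40-hTDP1 cells/well (vehicle DMSO, no 20 nM CPT); pinned compounds; ≥48 hr at 37 °C; CellTiter-Glo luminescence as viability measure.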
TDP1 cell CPT: growth inhibition of DT40 Tdp1-/-;hTDP1 cells with camptothecin (screen for TDP1 inhibitors); chicken DT40 Tdp1-/-;hTDP1 cells + 20 nM CPT, ATP luminescence, 48 h; Potency, µM (series often up to 46.2 µM), for the others: at the highest dose activity change, negative = growth inhibition, actives largely listed as inhibitors; 420,000 tested, 12% active; AID 686979; note: potency is the fitted concentration of half-maximal effect; nearly all actives have a fitted effect of over 55% in size
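Cell growth measured by CellTiter-Glo luminescence after a minimum 48 h, 37 C compound exposure with 20 nM CPT in Tdp1-knockout DT40 cells stably expressing hTDP1, seeded 400/well; qHTS titration format.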
VP16 counter: Gal4-VP16 reporter inhibition counter-screen; Drosophila S2 Gal4-VP16 UAS-luciferase, luminescence, 20 h; Potency, µM (doses to about 53.6 µM), without a hit: top-dose activity, negative = inhibition, usual class: inhibitors; 310,000 tested, 3.5% active;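 note: Gal4-VP16 expression switched on by copper sulfate through the metallothionein promoter; potency is the fitted concentration of half-maximal effect; nearly all actives have a fitted effect of over 50% in size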
LDHA block: LDHA (human) enzyme inhibition. P00338. purified LDHA, NADH/diaphorase-resazurin fluorescence; stronger effect = lower value. activity change, % (values are at about 110 or 230 µM). 480,000 tested, 0.15% active; in the data active = activity change below about -30%; inconclusive = mostly about -25% to -30%;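 note: plate controls were DMSO wells for no effect and wells without enzyme for full effect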
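LDH5 2 nM; NADH 0.06 mM, pyruvate 0.2 mM; 200 mM Tris pH 7.4, EDTA, Tween-20; 5 min RT. Detection: diaphorase 0.133 mg/mL + resazurin 37 µM, fluorescence ex540/em590 at 0 and 20 min; normalized to enzyme-free and DMSO wells.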
* marks the source's active call; other numbers are inactive results. Only some compounds are listed: those with a hit (about 18% of all), similar ones and a draw of the others. Unless noted, calls come from the whole dose curve; as a rule, active = well fitted curve in the direction sought with a large enough effect; inconclusive = small, poorly fitted or top-dose-only effect, or another doubt; inactive = no such curve, though single readings can be large; an effect the other way counts as inactive or inconclusive. Unless noted, % is set by controls: 0 for no effect and ±100 for the full control effect.

COc1ccc(CNC(=O)C(C#N)c2nc3ccccc3nc2N2CCCC2)cc1 (stereo unspecified) was read as RORgamma inh 14.3%, IL1B secr inh 0.6, TDP1 cell noCPT inconclusive, TDP1 cell CPT inconclusive, VP16 counter -9.6% and LDHA block -1.2.
CSc1nc(Nc2ccccc2)c(C#N)c(-c2ccccc2)n1 was read as LDHA block 1.9.
O=C(/C=C/c1ccco1)NC(=S)Nc1ccc(N2CCCC2)cc1 was read as RORgamma inh 2µM*, IL1B secr inh -16.2, TDP1 cell noCPT 14.6µM*, TDP1 cell CPT 23.1µM*, VP16 counter 3.16µM* and LDHA block 11.6.
For Nc1nc(Nc2ccc(Cl)c(Cl)c2)nc(-c2cc3ccccc3o2)n1 the results were LDHA block 3.4.
For N#Cc1cccc(Cn2c(CN3CCCCC3)nc3scc(-c4cccs4)c3c2=O)c1 the results were LDHA block 5.6.
For O=C(Nc1ccc(F)cc1)c1ccc2c(Cl)c3c(nc2c1)CCC3 the results were LDHA block 11.6.
`COc1ccccc1NC(=O)CSc1nnc(-n2nc(C)cc2C)n1N` gave LDHA block 0.1.
`CC(=O)Nc1c(-c2ccc(Cl)cc2)c(=O)c2ccccc2n1C` gave RORgamma inh -13.7%, IL1B secr inh 44.1, TDP1 cell noCPT -3.2%, TDP1 cell CPT 10.1%, VP16 counter -6.2% and LDHA block -3.4.
`COc1ccc(C(=O)NCc2ccccc2)cc1S(=O)(=O)N1CCCc2ccccc21` gave RORgamma inh 24.8%, IL1B secr inh 5.1, TDP1 cell noCPT inconclusive, TDP1 cell CPT 15.8µM*, VP16 counter 3.4% and LDHA block 2.5.
For Cc1ccc(OCCn2ccnc2)c([N+](=O)[O-])c1 the results were RORgamma inh -11.3%, IL1B secr inh 0.0, TDP1 cell noCPT -1.3%, TDP1 cell CPT -18.2%, VP16 counter 6.2% and LDHA block -11.4.
Screening O=c1c2ccccc2nc(/C=C/c2c[nH]c3ccccc23)n1-c1ccc([N+](=O)[O-])cc1 returned RORgamma inh 8.4%, IL1B secr inh 11.0, TDP1 cell noCPT inconclusive, TDP1 cell CPT 10.3µM*, VP16 counter -10.8% and LDHA block -8.0.
For Cc1ccc(C(=O)NCC(=O)OCC(=O)Nc2ncc(C(F)(F)F)cc2Cl)cc1 the results were RORgamma inh 7.9%, IL1B secr inh 0.0, TDP1 cell noCPT 22.3%, TDP1 cell CPT -4.6%, VP16 counter -3.5% and LDHA block 1.6.
`NC(=O)c1ccc(NC(=O)[C@H](Cc2ccccc2)n2cnnn2)cc1` gave LDHA block 0.4.
Screening CS(=O)(=O)N(CC(=O)NCc1ccc(Cl)cc1)C1CCCCC1 returned RORgamma inh -20.6%, IL1B secr inh -14.6, TDP1 cell noCPT 14.6µM*, TDP1 cell CPT 20.6µM*, VP16 counter -9.3% and LDHA block -3.2.
COc1cc(OC)cc(-c2c(-c3ccc(F)cc3)c3cc(-c4ccc5c(c4)OCCO5)ccc3n2C)c1 was read as IL1B secr inh 54.5, TDP1 cell noCPT inconclusive, TDP1 cell CPT -27.7% and LDHA block -1.2.
Screening COc1ccc(CCN2C(=O)CSC2c2cccc([N+](=O)[O-])c2)cc1OC (stereo unspecified) returned RORgamma inh 18.2%, IL1B secr inh -1.2, TDP1 cell noCPT inconclusive, TDP1 cell CPT inconclusive, VP16 counter 3.3% and LDHA block -1.1.
CCCNC(=O)c1nnsc1S(=O)c1ccc(Cl)cc1 (stereo unspecified) was read as RORgamma inh 1.12µM*, IL1B secr inh -102.4*, TDP1 cell noCPT 0.517µM*, TDP1 cell CPT 0.411µM*, VP16 counter 3.98µM* and LDHA block -10.5.
`O=C(Nc1ccccc1)Nc1ccc(Cl)nc1Cl` gave IL1B secr inh -79.1*, TDP1 cell noCPT inconclusive, TDP1 cell CPT inconclusive and LDHA block -4.7.
Screening CCC(Sc1nnc2c(=O)n(-c3cccc(OC)c3)ccn12)C(=O)Nc1c(C)cccc1C (stereo unspecified) returned LDHA block -19.4.
CC1CCN(CC(=O)N2CCN(S(=O)(=O)c3ccccc3F)CC2)CC1 was read as LDHA block -4.9.
`Cc1cc2c(n1-c1ccc(C(=O)NCC(C)c3ccccc3)cc1)CCCC2` (stereo unspecified) gave TDP1 cell noCPT 14.6µM*, TDP1 cell CPT 23.1µM* and LDHA block 0.2.
Screening Cc1ccc(-c2cc(C(=O)OCC(=O)Nc3ncc(C(F)(F)F)cc3Cl)c3ccccc3n2)cc1 returned RORgamma inh -5.6%, IL1B secr inh 28.0, TDP1 cell noCPT inconclusive, TDP1 cell CPT 14.6µM*, VP16 counter -3.9% and LDHA block -3.9.
For COCC(C)NC(=O)CSc1nc2ccccc2nc1C (stereo unspecified) the results were LDHA block 4.4.
Screening O=CNC12CCC3CC(CC(C3)C1)C2 returned LDHA block -2.1.
For CC1CCc2sc(C(=O)OCC(=O)c3ccc4c(c3)OCCO4)cc2C1 (stereo unspecified) the results were LDHA block 8.4.
`CCOc1cccc(COC(=O)c2cccc(S(=O)(=O)N3CCOCC3)c2)c1OC(F)F` gave LDHA block -1.8.
C=CCNC(=S)Nc1ccc(Br)cc1F was read as RORgamma inh 15.8µM*, IL1B secr inh 12.4, TDP1 cell noCPT inconclusive, TDP1 cell CPT -23.0%, VP16 counter inconclusive and LDHA block -2.6.
For CCN(CC)c1ccc(/C=N/NC(=O)c2cc(C)nc3ccccc23)cc1 the results were RORgamma inh 11.2µM*, IL1B secr inh -20.1, TDP1 cell noCPT inconclusive, TDP1 cell CPT 1.7%, VP16 counter inconclusive and LDHA block -4.9.
COc1ccc(C2=NOC(C(=O)NCc3ccc(F)cc3)C2)cc1OC (stereo unspecified) was read as RORgamma inh 15.8%, IL1B secr inh 56.2, TDP1 cell noCPT 5.8µM*, TDP1 cell CPT 5.8µM*, VP16 counter 6.4% and LDHA block -2.3.
`Cn1c(=O)c2c(ncn2CC(=O)Nc2ccc3c(c2)OC2(CCCCC2)O3)n(C)c1=O` gave LDHA block 3.1.
O=C(O)c1cccc(-c2cccs2)c1 was read as LDHA block 1.7.
Cc1nc(Nc2nc3ccccc3o2)nc2c1CCCC2 was read as LDHA block -0.8.
Cn1nc(C(=O)N2CCc3sccc3C2)c2ccccc2c1=O was read as LDHA block -1.6.
